Experimental data taken from PubChem BioAssay (NCATS).
Where “and” joins values, the source holds several entries; their conditions need not be identical. Identical values can stand only once. Records with an inconclusive call do not appear. Calls of active or inactive are those of the source. Calls come from the whole dose curve; as a rule, active = well fitted curve in the direction sought with a large enough effect; inconclusive = small, poorly fitted or top-dose-only effect, or another doubt; inactive = no such curve, though single readings can be large; an effect the other way counts as inactive or inconclusive.

Legend:
[1] = qHTS of pediatric cancer cell lines to identify multiple opportunities for drug repurposing: Confirmatory screen for SK-N-MC cells (AID 1347111); conditions: SK-N-MC cell viability; series mostly up to 45.9 µM;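 note: cells exposed to compound for 48 h before the readout; nearly all actives have a fitted effect of over 70% in size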
Outline: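 Seed 500-1,000 cells/well; rest 5 h at 37 degrees C. Pin-transfer compounds, 11-point titration. Incubate 48 h. Add CellTiter-Glo, 15 min RT, read luminescence.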

[2] = qHTS of pediatric cancer cell lines to identify multiple opportunities for drug repurposing: Confirmatory screen for BT-12 cells (AID 1347112); conditions: BT-12 rhabdoid tumor cells, viability; series mostly up to 45.9 µM;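 note: viability read after 48 h of compound exposure; nearly all actives have a fitted effect of over 55% in size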
Outline: (§1)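 Cells (500-1,000/well) rested 5 h, then received compounds for 48 h; metabolically active cells were measured by CellTiter-Glo luminescence. Final concentrations spanned up to 46 µM (MIPE, 11-point) or 0.59 nM-46 µM (NPC, 8-point) in primary screens, 11-point in follow-ups.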

[3] = qHTS of pediatric cancer cell lines to identify multiple opportunities for drug repurposing: Confirmatory screen for LAN-5 cells (AID 1347113); conditions: LAN-5 neuroblastoma cell viability; series mostly up to 45.9 µM; note: nearly all actives have a fitted effect of over 65% in size
Outline: as §1

[4] = qHTS of pediatric cancer cell lines to identify multiple opportunities for drug repurposing: Confirmatory screen for DAOY cells (AID 1347114); conditions: DAOY medulloblastoma cells viability, cytotoxicity qHTS; series mostly up to 45.9 µM; note: nearly all actives have a fitted effect of over 65% in size
Outline: (§2)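 Viability measured as metabolically active cells via CellTiter-Glo luminescence following 48 hours of compound exposure, 11-point dilutions in confirmatory testing. 500-1,000 cells/well plated 5 hours before dosing; controls were DMSO and 2.3 µM bortezomib.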

[5] = qHTS of pediatric cancer cell lines to identify multiple opportunities for drug repurposing: Confirmatory screen for TC32 cells (AID 1347118); conditions: TC32 Ewing sarcoma cells viability qHTS; series mostly up to 45.9 µM;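 note: cells exposed to compound for 48 h before the read; nearly all actives have a fitted effect of over 65% in size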
Outline: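 qHTS, TC32, 48 h drug treatment, CellTiter-Glo luminescence as a proxy for metabolically active cells; primary top concentration 46 µM (MIPE 11-pt, NPC 8-pt); confirmatory 11-pt.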

[6] = qHTS of pediatric cancer cell lines to identify multiple opportunities for drug repurposing: Confirmatory screen for MG 63 (6-TG R) cells (AID 1347119); conditions: MG-63 (6-TG resistant) osteosarcoma viability; series mostly up to 45.9 µM; note: nearly all actives have a fitted effect of over 55% in size
Outline: as §1

[7] = qHTS of pediatric cancer cell lines to identify multiple opportunities for drug repurposing: Confirmatory screen for control Hh wild type fibroblast cells (AID 1347121); conditions: viability qHTS; series mostly up to 45.9 µM; note: nearly all actives have a fitted effect of over 70% in size
Outline: as §1

[8] = qHTS of pediatric cancer cell lines to identify multiple opportunities for drug repurposing: Confirmatory screen for U-2 OS cells (AID 1347122); conditions: U-2 OS osteosarcoma cell viability; series mostly up to 45.9 µM; note: nearly all actives have a fitted effect of over 65% in size
Outline: as §1

[9] = qHTS of pediatric cancer cell lines to identify multiple opportunities for drug repurposing: Confirmatory screen for NB-EBc1 cells (AID 1347115); conditions: NB-EBc1 neuroblastoma cells, viability (cytotoxicity); series mostly up to 45.9 µM;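 note: cells exposed to compound for 48 h before the viability read; nearly all actives have a fitted effect of over 45% in size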
Outline: as §1

[10] = qHTS of pediatric cancer cell lines to identify multiple opportunities for drug repurposing: Confirmatory screen for SJ-GBM2 cells (AID 1347116); conditions: SJ-GBM2 glioblastoma cells, viability; series mostly up to 45.9 µM; note: nearly all actives have a fitted effect of over 60% in size
Outline: as §2

Measured: Potency
Potency is the fitted concentration of half-maximal effect.

CC[C@]1(O)C[C@@H]2CN(CCc3c([nH]c4ccccc34)[C@@](C(=O)OC)(c3cc4c(cc3OC)N(C)[C@H]3[C@@](O)(C(=O)OC)[C@H](OC(C)=O)[C@]5(CC)C=CCN6CC[C@]43[C@@H]65)C2)C1
inactive: [7]
active: [1] 657 nM and 737 nM | [2] 1.65 µM and 1.85 µM | [3] 2330 nM | [4] 208 nM and 233 nM | [5] 465 nM and 827 nM | [6] 522 nM and 1.04 µM | [8] 369 nM and 1.17 µM

CC(=O)Nc1ccc([C@H](C)C(=O)Nc2ncc(C(C)C)s2)cc1
active: [1] 8.27 µM | [2] 3.69 µM | [3] 3690 nM | [4] 4.65 µM | [5] 7.37 µM | [8] 1.47 µM
inactive: [9] | [7]

NS(=O)(=O)c1cccc2c1C(=O)c1cccc(O)c1C2=O
active: [1] 2.93 µM | [2] 1.04 µM | [3] 1850 nM | [4] 2.33 µM | [10] 4140 nM | [5] 0.827 µM | [7] 2930 nM | [8] 1.04 µM
inactive: [9]

CC(=NNC(=S)N1CCC1)c1ccccn1
not listed: [4] | [8]
inactive: all other assays above

Cc1[nH]c(C=C2C(=O)Nc3ccc(S(=O)(=O)Cc4c(Cl)cccc4Cl)cc32)c(C)c1C(=O)N1CCC[C@H]1CN1CCCC1
inactive: [9]
active: [1] 9.27 µM | [3] 9270 nM | [5] 11.7 µM | [6] 32.9 µM | [7] 32900 nM

Cc1nnc(C(C)C)n1C1C[C@H]2CC[C@@H](C1)N2CC[C@H](NC(=O)C1CCC(F)(F)CC1)c1ccccc1 (stereo not given in full)
active: [1] 7.37 µM | [9] 7370 nM | [10] 10400 nM
inactive: [4] | [8]

CC1(C)S[C@H]2[C@H](NC(=O)[C@@H](N)c3ccc(O)cc3)C(=O)N2[C@@H]1C(=O)O
not listed: [1]
inactive: all other assays above

COc1ccc(-c2nc(N3CCOCC3)c3sc(CN(C)c4ncc(C(=O)NO)cn4)cc3n2)cn1
active: [2] 1.85 µM | [3] 465 nM | [4] 1.04 µM | [6] 0.928 µM | [8] 0.522 µM

CC(C)(C(=O)NCC(F)(F)C(F)(F)F)C(=O)N[C@@H]1C(=O)Nc2ccccc2-c2ccccc21
not listed: [1] | [5]
inactive: all other assays above

CC(=O)O[C@]1(C(C)=O)CC[C@@H]2[C@@H]3C[C@H](C)C4=CC(=O)CC[C@]4(C)[C@H]3CC[C@@]21C
inactive: [3] | [4] | [9] | [6] | [7] | [8]

N[C@@]1(C(=O)O)CS(=O)(=O)[C@H]2[C@H](C(=O)O)[C@H]21
inactive: [4] | [9] | [7] | [8]
active: [1] 0.0465 µM | [5] 0.0522 µM | [6] 13.1 µM

CO[C@H]1C(=O)[C@]2(C)[C@@H](OC)C[C@H]3OC[C@@]3(OC(C)=O)[C@H]2[C@H](OC(=O)c2ccccc2)[C@]2(O)C[C@H](OC(=O)[C@H](O)[C@@H](NC(=O)OC(C)(C)C)c3ccccc3)C(C)=C1C2(C)C
active: [1] 0.0033 µM | [5] 0.0033 µM | [6] 0.0083 µM | [8] 0.0185 µM
inactive: [3] | [9] | [10] | [7]

COc1cccc(-c2cc(=O)c3ccccc3o2)c1N
active: [5] 20.8 µM
not listed: [1] | [3] | [10]
inactive: all other assays above

CC[C@@H]1C=C(C)C[C@H](C)C[C@H](OC)[C@H]2O[C@@](O)(C(=O)C(=O)N3CCCC[C@@H]3C(=O)O[C@H](C(C)=C[C@@H]3CC[C@H](Cl)[C@H](OC)C3)[C@H](C)[C@@H](O)CC1=O)[C@H](C)C[C@H]2OC
active: [9] 23300 nM | [5] 18.5 µM
inactive: [7]

CC[C@]1(O)C[C@@H]2CN(CCc3c([nH]c4ccccc34)[C@@](C(=O)OC)(c3cc4c(cc3OC)N(C=O)[C@@H]3C45CCN4CC=C[C@](CC)([C@H]45)[C@@H](OC(C)=O)[C@]3(O)C(=O)OC)C2)C1 (stereo not given in full)
inactive: [2] | [3] | [9] | [6] | [7] | [8]

CNC1CCC(N(Cc2cccc(-c3ccncc3)c2)C(=O)c2sc3c(F)ccc(F)c3c2Cl)CC1 (stereo not given)
inactive: [9]
active: [1] 11.7 µM | [4] 20.8 µM | [5] 13.1 µM

CC1(C)CCC2=C(O1)c1ccccc1C(=O)C2=O
active: [3] 9270 nM | [10] 1310 nM | [5] 23.3 µM | [8] 23.3 µM

O=C(Nc1cccc(Br)c1)c1cccc(S(=O)(=O)N2CCCCCC2)c1
inactive: [3] | [10] | [7] | [8]

O=c1[nH]cnc2c1ncn2[C@H]1CC[C@@H](CO)O1
not listed: [1] | [3] | [8]
inactive: all other assays above

COc1cc2nc(-c3ccc(N4CCN(C)CC4)cc3)nc(NCCN3CCOCC3)c2cc1OC
active: [2] 0.233 µM | [4] 1.17 µM | [8] 0.261 µM
inactive: [7]

COc1ccc2c(Oc3ccc(NC(=O)c4c(C)n(CC(C)(C)O)n(-c5ccccc5)c4=O)cc3F)ccnc2c1
inactive: [2] | [3] | [7]

Cc1cc(OCCCc2c(C(=O)O)n(Cc3cccnc3)c3c(-c4c(COc5ccc(N6CCN([S+](C)(=O)[O-])CC6)cc5)nn(C)c4C)cccc23)cc(C)c1Cl
active: [1] 20.8 µM | [8] 2.61 µM
inactive: [9]

NC1=N[C@@]2(c3cc(NC(=O)c4ccc(F)cn4)ccc3F)COC[C@@H]2CS1
not listed: [1]
inactive: all other assays above

COc1ncc(-c2ccc3nccc(-c4ccnnc4)c3c2)cc1NS(=O)(=O)c1ccc(F)cc1F
active: [1] 0.0329 µM | [3] 73.7 nM | [9] 8270 nM | [5] 0.0369 µM | [6] 0.0037 µM

CO[C@H]1C[C@@H]2CC[C@@H](C)[C@@](O)(O2)C(=O)C(=O)N2CCCC[C@@H]2C(=O)O[C@H]([C@H](C)C[C@@H]2CC[C@H](OCCO)[C@H](OC)C2)CC(=O)[C@H](C)C=C(C)[C@@H](O)[C@@H](OC)C(=O)[C@H](C)C[C@H](C)C=CC=CC=C1C
inactive: [2] | [9] | [10] | [7]

CO[C@H]1C[C@@H]2CC[C@@H](C)[C@@](O)(O2)C(=O)C(=O)N2CCCC[C@@H]2C(=O)O[C@H]([C@H](C)C[C@@H]2CC[C@H](OP(C)(C)=O)[C@H](OC)C2)CC(=O)[C@H](C)C=C(C)[C@@H](O)[C@@H](OC)C(=O)[C@H](C)C[C@H](C)C=CC=CC=C1C
active: [1] 11.7 µM | [5] 10.4 µM | [8] 14.7 µM
inactive: [7]

CC=C(C)C(=O)O[C@H]1C(C)=C[C@]23C(=O)[C@@H](C=C(CO)[C@@H](O)[C@]12O)[C@H]1[C@@H](C[C@H]3C)C1(C)C
active: [8] 0.0233 µM
inactive: [2] | [9] | [10] | [7]

O=C1c2ccccc2-[n+]2ccc3c([nH]c4ccccc43)c21
active: [2] 2.93 µM | [3] 827 nM | [4] 1.85 µM | [9] 2610 nM | [10] 2610 nM | [5] 1.31 µM | [6] 3.29 µM | [7] 7370 nM | [8] 1.17 µM

O=C(CCCCCCC(=O)Nc1ccccc1)NO
inactive: [7]

O=C1NC(=O)C(=Cc2ccc3c(c2)OC(F)(F)O3)S1
inactive: [2] | [3] | [9] | [10] | [7]
active: [4] 26.1 µM

O=c1cc(-c2ccc(O)cc2)oc2cc(O)cc(O)c12
inactive: [3] | [4] | [10] | [7] | [8]
